The values below come from PubChem BioAssay (Tox21).

“And” between values parts separate entries of the source, which are not always exact repeats. Equal values may be shown once. Results filed as inconclusive are left out. Entries that show only a call come without a potency. The source made the active and inactive calls. Calls follow the shape of the dose curve; as a rule, active = well fitted cell-killing curve with a large enough effect in the repeat runs; inconclusive = weak or mixed curves, or effect the other way; inactive = flat fitted curve, though single readings scatter.
Potency is read from the fitted curve at half-maximal effect.

This test is described as follows: qHTS assay to identify small molecule antagonists of the androgen receptor (AR) signaling pathway using the MDA cell line - cell viability counter screen (AID 743041; also: nearly all actives have a fitted effect of over 45% in size). The note with it: MDA-kb2 viability, CellTiter-Fluor, 16 h, cells co-treated with R1881 androgen agonist; series mostly up to 70.3 µM. From the text:
National Center for Advancing Translational Sciences [NCATS]
NIH Chemical Genomics Center [NCGC]
U.S. Environmental Protection Agency [EPA]
National Institutes of Environmental Health Sciences [NIEHS]
National Toxicology Program [NTP]
U.S. Food and Drug Administration [FDA]
Androgen receptor (AR), a nuclear hormone receptor, plays a critical role in AR-dependent prostate cancer and other androgen related diseases. Endocrine disrupting chemicals (EDCs) and their interactions with steroid hormone receptors like AR may cause disruption of normal endocrine function as well as interfere with metabolic homeostasis, reproduction, developmental and behavioral functions. To identify the compounds that inhibit AR signaling, MDA-kb2 AR-luc cell line (from ATCC, deposited by Wilson et al.) was used to screen the Tox21 10K compound library. MDA-kb2 AR-luc cell line is human breast carcinoma cell line that was stably transfected with a luciferase reporter gene under control of the MMTV promoter containing response elements for both androgen receptor (AR) and glucocorticoid receptor (GR). The cytotoxicity of the Tox21 compound library against the MDA-kb2 AR-luc cell line was tested in parallel by measuring the cell viability using CellTiter-Fluor assay (Promega, Madison, WI) in the same wells.
Tox21 Assay Protocol Summary:
MDA-kb2 AR-luc cells were dispensed at 3,000 cells/4 uL/well of culture medium into white wall/solid-bottom 1536-well plates using a Multidrop Combi (ThermoFisher Scientific, Waltham, MA) dispenser. After the assay plates were incubated at a 37C and 0% CO2 for 5 hr, 23 nL of compounds dissolved in DMSO, positive controls or DMSO only was transferred to the assay plate by a Pintool station (Kalypsys, San Diego, CA), followed by addition of 1 uL of agonist (R1881) in culture medium using a Bioraptr Flying Reagent Dispenser (FRD) workstation (Beckman Coulter, Indianapolis, IN, USA). The plates were incubated at a 37C and 0% CO2 for 16 h. After 15.5 h incubation, 1uL of CellTiter-Fluor reagent (Promega) was added using a Bioraptr FRD to each plate for measuring cytotoxicity. The fluorescence intensity was quantified on a ViewLux plate reader (PerkinElmer, Shelton, CT) following 30 min incubation at 37C and 0% CO2.
In general terms: Quantitative high-throughput screening tests each substance at several concentrations.
Turning to `O=[N+]([O-])c1cc(C(F)(F)F)c(Cl)c([N+](=O)[O-])c1Cl`, the Potency is 54.5 µM (active).
As for `COc1ccc(N)cc1N`, the entry is “inactive”; as for `c1ccc(Nc2ccc3ccccc3c2)cc1`, “inactive”; as for `OC(c1ccc(Cl)cc1)(c1ccc(Cl)cc1)C(Cl)(Cl)Cl`, “inactive”.
The result for `O=c1oc2ccccc2c(O)c1Cc1c(O)c2ccccc2oc1=O` reads “inactive”; that for `C[C@]12CC[C@@H]3c4ccc(OC(=O)N(CCCl)CCCl)cc4CC[C@H]3[C@@H]1CC[C@@H]2O`, “inactive”; that for `CCCN(CCC)CCc1c[nH]c2ccccc12`, “inactive”.
For the molecule `CCCCCCCCCBr`, the Potency entry is “inactive”.
On to `CCCCCCCCCC[N+](C)(C)CCCCCCCCCC`, for which the Potency was 24.8 µM (active) and 30.6 µM (active).
For the molecule `CCN`, the Potency result was “inactive”.
Consider `O=[N+]([O-])c1c2ccccc2cc2ccccc12`, for which the Potency entry was “inactive”.
For `BrC(Br)C(Br)(Br)Br`, the Potency result is “inactive”.
On to `N#CC(Cl)Cl`, for which the Potency result was “inactive”.
The result for `O=C/C(Cl)=C(/Cl)C(=O)O` reads “inactive”.
Regarding `ClC(Cl)=C(c1ccc(Cl)cc1)c1ccc(Cl)cc1`, the Potency entry was “inactive”.
As for `Nc1ccc(Cc2ccc(N)c(Cl)c2)cc1Cl`, the entry is “inactive”; as for `CCC[CH2][Sn]([CH2]CCC)([CH2]CCC)[O]C(=O)c1ccccc1`, 1.93 µM (active).
The result for `CCCCCCCCCCCCCC[P+](CCCCCC)(CCCCCC)CCCCCC` (tested in a mixture with another compound) reads 4.33 µM (active); that for `BrCBr`, “inactive”.
`[Hg+2].[I-].[I-]`: the Potency was 54.5 µM (active).
On to `CC1(C)C(/C=C(\Cl)C(F)(F)F)C1C(=O)OC(C#N)c1cccc(Oc2ccccc2)c1` (stereo not given), for which the Potency entry is “inactive”.
Turning to `CC(C)OS(C)(=O)=O`, the Potency result is “inactive”.
On to `CC(C)(C)C(O)/C(=C\c1ccc(Cl)cc1Cl)n1cncn1` (stereo not given), for which the Potency result was “inactive”.
As for `COC(=O)N(C(=O)N1CO[C@@]2(C(=O)OC)Cc3cc(Cl)ccc3C2=N1)c1ccc(OC(F)(F)F)cc1`, the entry is “inactive”.
Take `C=CC(=O)OCCCCOC(=O)C=C`: the Potency entry is “inactive”.
Take `O=C(CCl)Nc1ccccc1`: the Potency is 54.5 µM (active).
On to `Oc1ccc2ccc3cccc4ccc1c2c34`, for which the Potency entry was “inactive”.
Consider `Oc1ccc(C(=C(Cl)Cl)c2ccc(O)cc2)cc1`, for which the Potency entry was “inactive”.
As for `O=[N+]([O-])c1cc([N+](=O)[O-])c2ccccc2c1`, the entry is “inactive”; as for `CC1(C)[C@H](C(=O)O[C@H](C#N)c2cccc(Oc3ccccc3)c2)[C@@H]1/C=C(\Cl)C(F)(F)F`, “inactive”.
As for `Cn1cc(C2=C(c3cn(C4CCN(Cc5ccccn5)CC4)c4ccccc34)C(=O)NC2=O)c2ccccc21`, the entry is “inactive”; as for `COc1cc(N)c(Cl)cc1C(=O)NC1CN2CCC1CC2` (stereo not given), “inactive”.
The result for `CCC(C)(C)C(=O)OC1=C(c2ccc(Cl)cc2Cl)C(=O)OC12CCCCC2` reads “inactive”; that for `COc1ccc(OC)c(CC(C)N)c1` (stereo not given), “inactive”; that for `N#C/C=C/C#N`, “inactive”.
With `CCCN(CC)CC1COC2(CCC(C(C)(C)C)CC2)O1` (stereo not given), the Potency result is “inactive”.
As for `FC(F)(F)c1cccc(C2=CCN(CCc3ccc4ccccc4c3)CC2)c1`, the entry is “inactive”; as for `O=c1ssc(Cl)c1Cl`, “inactive”.
The result for `CC(Cc1ccc(C(C)(C)C)cc1)CN1C[C@@H](C)O[C@@H](C)C1` (stereo not given in full) reads “inactive”.
The result for `CCOCCOC(C)=O` reads “inactive”.
